Measured values: PubChem BioAssay AID1768 (National Center for Advancing Translational Sciences (NCATS), 2009)
Screen size: about 270,000 compounds; about 620 (0.23%) were called active. Not shown: some 12% with an inconclusive outcome. This is one part of a sample in which actives are shown more often than they occur. Values without a mark were called inactive. The call rests on the fitted dose curve; in most records, active means well fitted inhibition curve with a large enough effect in the polarisation, with a control signal flat (not every such curve was filed as active); inconclusive means small, poorly fitted or top-dose-only effect, or effect the other way, or a change in a side signal; inactive means no such curve, though single readings can be large or run the other way; the % refers to the polarisation.

Target: Menin (Homo sapiens) (UniProt O00255)
Test: qHTS Assay for Inhibitors Targeting the Menin-MLL Interaction in MLL Related Leukemias: Competition With Texas Red Labeled MLL-derived Mutant Peptide; on FP activity change, negative = inhibition: % of control where 0% means no effect
Conditions: fluorescence polarization; series mostly up to 61.6 µM; FP activity change, negative = inhibition: at the top concentration
Description: qHTS Assay for Inhibitors Targeting the Menin-MLL Interaction in MLL Related Leukemias NIH Chemical Genomics Center [NCGC] NIH Molecular Libraries Probe Centers Network [MLPCN] MLPCN Grant: MH084875-01A1 Assay Submitter (PI): Jolanta Grembecka, Tomasz Cierpicki, University of Virginia Translocations of the MLL (Mixed Lineage Leukemia) gene are frequently found in human leukemias affecting both children and adults. Fusion of MLL to one of more than 60 genes results in generation of oncogenic proteins upregulating Hox genes, which are vital to blood cell development. Patients harboring fusion of the MLL gene suffer from aggressive leukemias and respond poorly to available therapies. All of the oncogenic fusion proteins have a preserved N-terminal fragment of MLL that has been identified to interact with menin. It has been recently discovered that association with menin is critical to the leukemogenic activity of the MLL fusion oncoproteins. Selective targeting of the menin-MLL interaction could provide an attractive therapeutic approach to develop novel drugs for MLL-related leukemias. Small molecules blocking the menin-MLL interaction should reverse the oncogenic potential of MLL fusion proteins. We have developed and optimized a fluorescence polarization-based assay for the identification of Menin-MLL inhibitors. The assay was run employing two different MLL-derived peptides. The present assay uses a 12 amino acid peptide labeled with fluorescein at its N-terminus. This peptide consists of the menin high affinity binding motif from MLL and is potently bound by menin. Another peptide with a mutated sequence, labeled with Texas Red, was used in parallel as a less stringent screen for inhibitors.
The Menin protein, the MLL-wild type (w.t.) derived peptide (N-terminal 12 amino acids), the MLL-derived peptide labeled with Texas Red and the MLL-w.t. peptide labeled with Fluorescein were kindly supplied by laboratory of Dr. Jolanta Grembecka, University of Virginia. All protein and peptide solutions were stored in single use aliquots at -80C. The Eu3+ Cyrptate-conjugated mouse monoclonal antibody anti-6 Histidine (Eu3+-AB) and the Streptavidin-XL665 conjugate (XL665) were purchased from Cisbio International (Bedford, MA). All antibody and XL665 conjugate solution stocks were stored in single use aliquots at -20C. The Buffer components for all assays were purchased from Sigma-Aldrich (St. Louis, MO) and Invitrogen (Carlsbad, CA). FP Assay Reagents: 1. FP reaction buffer: 50 mM Tris-HCl pH 7.5, 50 mM NaCl, 1mM DTT. Before use, 0.05% BSA is added. 2. Menin protein, MLL-w.t. labeled with fluorescein, MLL-mutant peptide labeled with texas red. Stored in singe use aliquots at -80C. 3. MLL-w.t. unlabeled peptide as positive control: 10 uM final in FP buffer. FP Assay Procedure: 1. Prepare Menin at 200 nM, MLL-w.t.-fluorescein at 25 nM, and MLL-mutant-texas red at 50 nM mixture in FP buffer. 2. Prepare Menin at 200 nM, MLL-w.t.-fluorescein at 25 nM, MLL-mutant-texas red at 50 nM, and 10 uM MLL-w.t. unlabeled mixture in FP buffer. 3. Prepare MLL-w.t.-fluorescein at 25 nM and MLL-mutant-texas red at 50 nM mixture in FP buffer. 3. Dispense 4 ul per well of reagent in step 1 in columns 2, 4 - 48 in a black 1536 well plate, dispense 4 ul per well of reagents from steps 2 and 3 in columns 1 and 3 respectively. Incubate plate at ambient for 15 minutes. 4. Transfer 23 nl per well of compound to plate and incubate at ambient for 1 hr. 5. Read fluorescence polarization for each label using the PerkinElmer Envision. Envision protocol for fluorescein: FITC FP Dual Enh Mirror, Excitation filter 480, Emission filter (1) P-pol 535, Emission filter (2) S-pol 535 Envision protocol for texas red: FP Dual Enh Mirror, Excitation filter 555, Emission filter (1) P-pol 632, Emission filter (2) S-pol 632
Potency means the concentration at half of the fitted maximal effect.

Menin (Homo sapiens), sequence (O00255 whole entry, looked up): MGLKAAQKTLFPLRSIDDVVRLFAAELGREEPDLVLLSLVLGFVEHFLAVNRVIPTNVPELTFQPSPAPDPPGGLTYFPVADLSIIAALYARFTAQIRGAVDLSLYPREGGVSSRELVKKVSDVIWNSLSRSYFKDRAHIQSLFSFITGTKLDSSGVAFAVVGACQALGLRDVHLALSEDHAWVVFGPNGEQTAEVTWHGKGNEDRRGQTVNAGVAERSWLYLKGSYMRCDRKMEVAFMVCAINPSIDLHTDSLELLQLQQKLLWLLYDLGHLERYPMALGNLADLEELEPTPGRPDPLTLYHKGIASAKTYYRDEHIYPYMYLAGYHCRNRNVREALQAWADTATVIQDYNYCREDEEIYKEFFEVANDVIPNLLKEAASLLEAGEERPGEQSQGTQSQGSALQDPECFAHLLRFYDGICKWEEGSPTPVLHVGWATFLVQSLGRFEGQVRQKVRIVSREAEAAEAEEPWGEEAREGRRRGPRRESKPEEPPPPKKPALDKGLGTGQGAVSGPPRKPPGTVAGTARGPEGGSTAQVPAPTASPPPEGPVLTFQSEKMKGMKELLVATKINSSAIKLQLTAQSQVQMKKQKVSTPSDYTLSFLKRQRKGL

Question: With CCc1ccc(S(=O)(=O)N/N=C\c2ccc([N+](=O)[O-])o2)cc1 as the molecule, how does the “FP activity change, negative = inhibition” value read?
Answer: Its value is 35.3%.

Question: Which “FP activity change, negative = inhibition” value does the source give for C=CCn1c(SCC(=O)NC)nnc1C12CC3CC(CC(C3)C1)C2 here?
Answer: Its value is -14.9%.

Question: With COc1ccccc1NC(=O)c1cc(N2C(=O)C3C4CCC(C4)C3C2=O)ccc1Cl (centres undefined) as the molecule, how does the “FP activity change, negative = inhibition” value read?
Answer: Its value is 19.8%.

Question: CC(C)CNS(=O)(=O)c1ccc(CCC(=O)NCc2ccc(Cl)cc2)cc1 was tested. Which “FP activity change, negative = inhibition” value did it give?
Answer: Its value is -21.7%.

Question: For Cc1cccc(S(=O)(=O)N2CN(CC3CCCO3)c3nc4ccccc4nc32)c1 (centres undefined), which “FP activity change, negative = inhibition” value is on record?
Answer: Its value is 20.6%.

Question: CCN(CC)/[N+]([O-])=N/Oc1cc(O/[N+]([O-])=N/N2CCCC2CO)c([N+](=O)[O-])cc1[N+](=O)[O-] (centres undefined) was tested. Which “FP activity change, negative = inhibition” value did it give?
Answer: Its value is 0.381%.

Question: COc1ccc(NC(=O)c2sc3nc(C)nc(N4CCN(c5ccccn5)CC4)c3c2C)c(OC)c1 was tested. Which “FP activity change, negative = inhibition” value did it give?
Answer: The value was -4.1%.

Question: With Cc1ccc(C(=O)NC23CC4CC(CC(C4)C2)C3)c(Cl)c1 as the molecule, how does the “FP activity change, negative = inhibition” value read?
Answer: Its value is -16.7%.

Question: How did the “FP activity change, negative = inhibition” value turn out when Cc1nnc(NC(=O)C(c2ccccc2)c2ccccc2)s1 was run?
Answer: The value was -23.4%.

Question: With COc1ccc(CCNC(=O)CSCc2ccc(Br)cc2)cc1OC as the molecule, how does the “FP activity change, negative = inhibition” value read?
Answer: The value was -14.4%.

Question: With COc1ccc(CN2CCCC(N3CCc4ccccc4C3)C2)c(O)c1 (centres undefined) as the molecule, how does the “FP activity change, negative = inhibition” value read?
Answer: The value was -18.7%.

Question: c1cnc(Nc2nc(-c3ccc4ccccc4c3)cs2)nc1 was tested. Which Potency did it give?
Answer: Its Potency is 17.8 µM (active).

Question: COCCNc1ncnc2ccc(-c3ccccc3CN(C)C)cc12 was tested. Which “FP activity change, negative = inhibition” value did it give?
Answer: The value was -18.4%.

Question: Which “FP activity change, negative = inhibition” value does the source give for Cc1c(C)c2ccc(OCC(=O)N3CCN(c4cccc(Cl)c4)CC3)cc2oc1=O here?
Answer: The value was 7.56%.

Question: Which “FP activity change, negative = inhibition” value does the source give for CC(=O)N1c2ccc(S(=O)(=O)N3CCCC(C(=O)Nc4ccc(C)cc4C)C3)cc2CC1C (centres undefined) here?
Answer: The value was -5.14%.

Question: O=c1[nH]n(-c2ccc([N+](=O)[O-])cc2)c(=O)c2ccccc12 was tested. Which Potency did it give?
Answer: The Potency was 31.6 µM (active).

Question: Which “FP activity change, negative = inhibition” value does the source give for Cc1ccc(/C=C2/SC(=S)N(CCC(=O)NCCCN3CCOCC3)C2=O)cc1 here?
Answer: The value was -14.8%.

Question: With CCn1cc(CN2CCN(CC(C)(C)C)C(CCO)C2)c2ccccc21 (centres undefined) as the molecule, how does the “FP activity change, negative = inhibition” value read?
Answer: The value was 1.44%.

Question: How did the “FP activity change, negative = inhibition” value turn out when CC(CC(=O)N1CCN(c2ccccc2)CC1)S(=O)(=O)c1ccc2c(c1)NC(=O)CS2 (centres undefined) was run?
Answer: The value was 2.06%.

Question: For CCOC(=O)[C@H]1[C@H]2COc3cc(OC)ccc3[C@@H]2N2C(=O)N(c3ccc(Br)cc3)C(=O)[C@@]12C, which “FP activity change, negative = inhibition” value is on record?
Answer: Its value is 2.14%.

Question: How did the Potency turn out when COCCNc1ncnc2ccc(-c3cccnc3)cc12 was run?
Answer: The Potency was 31.6 µM (active).

Question: How did the “FP activity change, negative = inhibition” value turn out when COc1ccc(NC(=O)CN2C(=O)CSc3ccc(S(=O)(=O)N4CCC(C)CC4)cc32)cc1 was run?
Answer: Its value is 32.8%.

Question: How did the “FP activity change, negative = inhibition” value turn out when CCC(C(=O)OC)n1cnc2scc(-c3ccc(C)cc3)c2c1=O (centres undefined) was run?
Answer: The value was -3.92%.

Question: For CCN(C(=O)C1CCCN(c2nc(-c3ccc(OC)cc3)no2)C1)c1ccc(OC)cc1 (centres undefined), which “FP activity change, negative = inhibition” value is on record?
Answer: The value was -7.46%.

Question: COc1ccc(NC(=O)CSc2nc3ccccc3c(=O)n2C)cc1 was tested. Which “FP activity change, negative = inhibition” value did it give?
Answer: The value was -16.9%.

Question: Cc1cccc(NC(=S)NCCc2ccc(Cl)cc2)c1C was tested. Which “FP activity change, negative = inhibition” value did it give?
Answer: The value was 4.12%.

Question: CC1Sc2ccc(S(=O)(=O)CCC(=O)NCc3ccccc3Cl)cc2NC1=O (centres undefined) was tested. Which “FP activity change, negative = inhibition” value did it give?
Answer: The value was 14.1%.

Question: With CC1CCCN(CC(=O)Nc2cc(Cl)ccc2Oc2ccccc2)C1 (centres undefined) as the molecule, how does the “FP activity change, negative = inhibition” value read?
Answer: The value was -19.8%.

Question: With CC(=O)N(Cc1cc(=O)[nH]c2ccccc12)c1ccc(C)cc1C as the molecule, how does the “FP activity change, negative = inhibition” value read?
Answer: The value was 1.95%.
